Consider 6 molecules from PubChem BioAssay (NCATS).

Inconclusive results are not listed. Calls of active or inactive are those of the source. Unless noted, calls come from the whole dose curve; as a rule, active = well fitted curve in either direction with a large enough effect (not every such curve was filed as active); inconclusive = small, poorly fitted or top-dose-only effect, or another doubt; inactive = flat fitted curve, though single readings scatter.

Experiment [1] concerns the target Lysosomal acid glucosylceramidase (Homo sapiens) (UniProt P04062). Description: Glucocerebrosidase-p2 (AID 348; in the data active = potency below about 10 µM; note: potency is the fitted concentration of half-maximal effect). Particulars: purified GBA, blue fluorogenic substrate, 40 min. The method, boiled down:
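Normal human glucocerebrosidase (0.2 nM) with blue fluorogenic substrate (80 uM final) in citrate/phosphate pH 5.9 with 10mM sodium taurocholate, 0.01% tween-20; 40 min RT, NaOH/glycine stop; fluorescence Ex 365/Em 440; AC50 from a titration from 0.6 nM upwards.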

Experiment [2] in a line: AP1 Signaling Pathway (AID 357).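 Note: ME-180 reporter cells stimulated with EGF at its EC50 level; % is set by controls: 0 for no effect and ±100 for the full control effect.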 As to conditions: ME-180 AP-1-bla reporter, EGF-induced, beta-lactamase ratio, 5 h; at 7.69 µM (top of the series) unless noted. The essentials: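 A ratiometric CCF4 readout (405 nm excitation; 460 and 530 nm emission) quantified AP-1-driven beta-lactamase in ME-180 cells after 5 h with compound and EC50 EGF; AC50 values were derived for activators and inhibitors.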

Experiment [3] concerns the target Cytochrome P450 1A2 (Homo sapiens) (UniProt P05177). Description: p450-cyp1a2 (AID 410; calls by dose curve; note: potency is the fitted concentration of half-maximal effect;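 for activity change, negative = inhibition: -100% = full effect of reference inhibitor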). As to conditions: recombinant CYP1A2, luciferin-ME demethylation, luminescence; series mostly up to 57 µM. The essentials: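 Luminescent demethylation readout: Luciferin-ME (100uM, equal to Km) turned over by 20nM CYP1A2 for 60 min at room temperature after NADPH regeneration addition, following 10 min compound preincubation. Normalization used 57 uM furafylline as full inhibition.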

Experiment [4] in a line: Stat Signaling Pathway (AID 446).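 Note: ME-180 cervical cancer cells given 40 pM IL-6 alongside compound; SIE-controlled beta-lactamase reporter measured as 460/530 nm FRET emission ratio; % is set by controls: 0 for no effect and ±100 for the full control effect.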 Particulars: ME-180 SIE beta-lactamase reporter, IL-6 stimulated, 5 h; at 7.69 µM (top of the series) unless noted. The essentials: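 Compound effects on IL-6-induced STAT reporter activity were measured in ME-180 cells. After overnight culture, cells were co-treated with 40 pM IL-6 for 5 hrs before beta-lactamase substrate loading at room temperature.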

In experiment [5] the target is Glucocorticoid receptor (Homo sapiens) (UniProt P04150). Put plainly: GR-GFP Redistribution (AID 450;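 active = compounds whose dose series gives a full or clear partial fitted curve of increased nuclear translocation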; note: potency is the fitted concentration of half-maximal effect). As to conditions: U2OS GR-GFP nuclear translocation, laser cytometry, 2 h.
Sequence of Glucocorticoid receptor (Homo sapiens) (P04150 whole entry, looked up, the tested form may be a part): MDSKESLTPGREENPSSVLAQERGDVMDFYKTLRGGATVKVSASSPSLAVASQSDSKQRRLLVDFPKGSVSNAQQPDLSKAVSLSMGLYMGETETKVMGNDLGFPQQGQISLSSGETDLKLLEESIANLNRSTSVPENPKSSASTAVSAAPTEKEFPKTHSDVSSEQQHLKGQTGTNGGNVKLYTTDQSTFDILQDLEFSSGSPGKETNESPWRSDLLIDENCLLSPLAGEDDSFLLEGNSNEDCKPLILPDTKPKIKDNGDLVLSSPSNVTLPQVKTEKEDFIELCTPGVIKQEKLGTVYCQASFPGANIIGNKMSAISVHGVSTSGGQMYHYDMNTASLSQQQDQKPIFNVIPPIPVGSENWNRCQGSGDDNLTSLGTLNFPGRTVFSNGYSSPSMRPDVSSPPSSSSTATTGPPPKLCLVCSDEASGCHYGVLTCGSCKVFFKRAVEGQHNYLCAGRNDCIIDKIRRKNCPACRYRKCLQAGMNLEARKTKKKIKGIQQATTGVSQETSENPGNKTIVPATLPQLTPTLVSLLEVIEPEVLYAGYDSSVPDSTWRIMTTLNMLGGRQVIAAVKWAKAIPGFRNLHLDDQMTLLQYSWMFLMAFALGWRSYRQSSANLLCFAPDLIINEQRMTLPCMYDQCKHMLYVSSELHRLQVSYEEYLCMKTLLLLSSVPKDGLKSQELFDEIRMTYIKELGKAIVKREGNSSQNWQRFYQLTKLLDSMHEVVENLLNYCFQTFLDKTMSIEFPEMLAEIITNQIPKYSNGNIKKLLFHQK
For experiment [6] the target is unchanged. Description: GR-EFC Redistribution (AID 451; calls by dose curve; note: potency is the fitted concentration of half-maximal effect). As to conditions: CHO-K1 GR-EFC translocation, beta-gal luminescence, 2 h. The method, boiled down: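 Translocation of GR-ED fusion to nuclear EA restores b-gal, read by luminescence after 1 h room-temperature detection. Engineered CHO-K1 biosensor cells, 1,000/well, exposed 2 h at 37 C to titrations up to 46 uM final.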

Experiment [7] concerns the target Mitogen-activated protein kinase 10 (Mus musculus) (UniProt Q61831). Put plainly: JNK3 AlphaScreen Assay (AID 530).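 Note: kinase came from lysate of stimulated human HepG2 cells; signal reports phosphorylation of biotinylated GST-cJun 1-79 at Ser73 with 10 µM ATP; % is set by controls: 0 for no effect and ±100 for the full control effect.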 Particulars: JNK3 lysate, c-Jun phosphorylation; series mostly up to 57.1 µM. The method, boiled down: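 qHTS titrations with 15 min compound pre-incubation before adding ATP (10 uM final). Read-out: AlphaScreen of Ser73-phosphorylated biotin-GST-cJun using HepG2 lysate JNK3 activated by IL-1β and TNFα.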
Background: Alpha assays give light when donor and acceptor beads are brought close together.

Experiment [8] has as its target Cytochrome P450 3A4 (Homo sapiens) (UniProt P08684). Description: qHTS Assay for Inhibitors and Substrates of Cytochrome P450 3A4 (AID 884; active = well fitted curve in the direction sought with a large enough effect; an effect the other way counts as inactive or inconclusive; note: potency is the fitted concentration of half-maximal effect; nearly all actives have a fitted effect of over 50% in size). As to conditions: recombinant CYP3A4, Luciferin-PPXE luminescence; series mostly up to 57.1 µM. The essentials: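 Luminescent readout of luciferin produced by CYP3A4 (20 nM) dealkylation of Luciferin-PPXE, 25 uM (its KM). NADPH-driven reaction ran 60 min at RT after 10 min compound preincubation; data scaled to 57 uM ketoconazole as 100% inhibition.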
(Quantitative high-throughput screening tests each substance at several concentrations.)

Experiment [9] shares this target. Description: qHTS Assay for Activators of Cytochrome P450 3A4 (AID 885; active = well fitted curve in the direction sought with a large enough effect; an effect the other way counts as inactive or inconclusive; note: nearly all actives have a fitted effect of over 65% in size). Particulars: recombinant CYP3A4, Luciferin-PPXE luminescence, 60 min; series mostly up to 57.1 µM. The method, boiled down:
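CYP3A4 activity: Luciferin-PPXE O-dealkylation, 25uM substrate, 200mM KPO4, RT throughout. Read-out is luciferase luminescence; higher values reflect activation.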

In experiment [10] the target is Cytochrome P450 2C19 (Homo sapiens) (UniProt P33261). Description: qHTS Assay for Inhibitors and Substrates of Cytochrome P450 2C19 (AID 899; active = well fitted curve in the direction sought with a large enough effect; an effect the other way counts as inactive or inconclusive; note: potency is the fitted concentration of half-maximal effect; nearly all actives have a fitted effect of over 60% in size). As to conditions: recombinant CYP2C19, luciferin-H EGE luminescence; series mostly up to 57.1 µM. The essentials:
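5nM enzyme + 10uM Luciferin-H EGE (=KM), 50mM KPO4; cpd pin-transferred, 10 min 37C; NADPH regen, 60 min 37C; stopped w/ luciferin detection reagent, 20 min; luminescence. Normalized to 57uM ketoconazole (AC100).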

Experiment [11] can be described thus: Confirmation and Secondary Assay for Modulators of Hemoglobin Beta Chain Splicing at IVS2 654 locus (AID 910; active = well fitted curve in the direction sought with a large enough effect; an effect the other way counts as inactive or inconclusive;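 note: HeLa cells stably carrying EGFP split by mutant beta-globin IVS2-654 intron; per-well total GFP intensity by laser scanning cytometry after 2-day treatment; % of control where 0% means no effect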). Particulars: HeLa EGFP-654 splicing reporter, GFP fluorescence, 48 h; series mostly up to 38.3 µM. The essentials:
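Readout: per-well total peak green fluorescence (488 nm ex, 500–520 nm em) from objects 5–250 µm, reflecting correct splicing of an EGFP-654 reporter. Compounds were applied for 2 days at 37 °C to overnight-plated HeLa EGFP-654 cells; controls were DMSO and 500 nM IVS2-654 PNA.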

The nature of experiment [12]: qHTS Assay for Identification of Small Molecule Agonists for Hypoxia Response Element Signaling Pathway (AID 914; active = well fitted activation curve with a large enough effect in the signal ratio, with a control signal flat, not every such curve was filed as active; the % refers to the signal ratio; note: % of control where 0% means no effect). As to conditions: ME-180 (cervical carcinoma) HRE-bla reporter, beta-lactamase ratio, CoCl2, 17 h; activation: stronger effect = higher value. The method, boiled down: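 Compounds in a titration series were added to ME-180 reporter cells alongside an EC50 level of CoCl2. After 17 hours, beta-lactamase activity was read as the 460nm/530nm emission ratio of CCF4, giving AC50 values.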

Experiment [13] is described as follows: Confirmation and Secondary Assay for Modulators of Hemoglobin Beta Chain Splicing at IVS2 705 locus (AID 930; active = well fitted curve in the direction sought with a large enough effect; an effect the other way counts as inactive or inconclusive;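 note: HeLa cells stably expressing the EGFP-705 splicing reporter; % of control where 0% means no effect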). As to conditions: HeLa EGFP-705 splicing reporter, GFP fluorescence, 48 h; series mostly up to 38.3 µM. The method, boiled down: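 Assay measures total GFP intensity per well in HeLa EGFP-705 cells after 2 days with compound; mis-splicing normally truncates EGFP, so fluorescence indicates corrected splicing.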

A short description of experiment [14]: qHTS Assay for Lipid Storage Modulators (AID 1519; calls by dose curve). As to conditions: Drosophila S3 cells, BODIPY lipid droplet/cell ratio, laser cytometry, cells loaded with oleic acid; for activity change, negative = inhibition: at 57.5 µM (top of the series). The method, boiled down:
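Cells seeded at 5,000 per well were treated with compounds over a concentration series and loaded with oleic acid (400 uM, as added). Lipid droplet fluorescence (488 nm excitation, 500-530 nm channel) was read by laser-scanning cytometry and normalized to 20 uM Triacsin C.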

Experiment [15] can be described thus: NFAT Signaling Pathway (AID 444).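 Note: carbachol stimulus at about its EC50 of 1 µM final; % is set by controls: 0 for no effect and ±100 for the full control effect.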 As to conditions: Jurkat NFAT-bla M1, carbachol, beta-lactamase ratio, 5 h; at 7.69 µM (top of the series) unless noted. The essentials:
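Read-out: CCF4 FRET ratio (460 nm/530 nm) after 1 h RT dye loading, used for %activity and AC50 from titration series. Cells: Jurkat NFAT-β-lactamase/M1 line, treated with compound plus 1 uM carbachol for 5 h, 37 °C.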

The target of experiment [16] is 3',5'-cyclic-AMP phosphodiesterase 4B (Homo sapiens) (UniProt Q07343). Description: qHTS Assay for Inhibitors of PDE-IV (AID 607; active = well fitted activation curve with a large enough effect in the main read-out, with a control signal flat, not every such curve was filed as active; note: % of control where 0% means no effect). Particulars: HEK293 ACTOne CNG channel cells, membrane potential fluorescence; series mostly up to 22.9 µM. The essentials: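 ACTOne HEK293 cells carry a modified cAMP-gated CNG channel and express endogenous PDE4; plated 1000 cells/well, compounds up to 22.9 uM final. Membrane-potential dye fluorescence (ex 535/em 590) was read; parental cells received 10 uM forskolin + 100 uM RO 20-1724.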
Sequence of 3',5'-cyclic-AMP phosphodiesterase 4B (Homo sapiens) (Q07343 whole entry, looked up): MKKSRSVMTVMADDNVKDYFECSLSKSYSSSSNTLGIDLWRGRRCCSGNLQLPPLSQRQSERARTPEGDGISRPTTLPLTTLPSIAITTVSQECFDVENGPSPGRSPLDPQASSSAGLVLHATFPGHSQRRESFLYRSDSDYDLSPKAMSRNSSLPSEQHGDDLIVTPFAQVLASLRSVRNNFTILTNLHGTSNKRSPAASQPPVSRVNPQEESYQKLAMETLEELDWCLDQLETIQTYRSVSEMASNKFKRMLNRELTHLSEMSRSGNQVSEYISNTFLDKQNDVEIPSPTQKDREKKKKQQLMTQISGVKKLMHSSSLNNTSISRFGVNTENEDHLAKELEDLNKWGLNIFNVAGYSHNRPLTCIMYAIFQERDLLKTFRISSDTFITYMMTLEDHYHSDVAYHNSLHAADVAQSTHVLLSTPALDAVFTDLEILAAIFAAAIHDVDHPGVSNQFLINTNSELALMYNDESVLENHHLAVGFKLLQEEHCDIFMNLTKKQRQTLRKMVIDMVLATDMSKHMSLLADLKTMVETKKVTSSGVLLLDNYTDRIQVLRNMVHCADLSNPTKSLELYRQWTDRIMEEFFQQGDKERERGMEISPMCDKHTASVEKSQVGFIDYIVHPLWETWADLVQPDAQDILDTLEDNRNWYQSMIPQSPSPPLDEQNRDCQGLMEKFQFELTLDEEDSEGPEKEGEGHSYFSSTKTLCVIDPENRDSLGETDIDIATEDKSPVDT

In experiment [17] the target is Ubiquitin carboxyl-terminal hydrolase 1 (Homo sapiens) (UniProt O94782). Description: Inhibitors of USP1/UAF1: Pilot qHTS (AID 504865; active = well fitted curve in the direction sought with a large enough effect; an effect the other way counts as inactive or inconclusive;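 note: rhodamine fluorescence freed from ubiquitin-rhodamine substrate followed over time; top concentration of the series differs between compounds; % is set by controls: 0 for no effect and ±100 for the full control effect; nearly all actives have a fitted effect of over 35% in size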). As to conditions: purified USP1/UAF1, Ub-rhodamine cleavage fluorescence; series mostly up to 54.9 µM. The essentials:
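1nM USP1/UAF1 + cpd, 15 min RT; start w/ Ub-Rho 150nM final; kinetic FL 480/540 nm, 6 reads q60 s. Buffer 50mM HEPES pH 7.8, 0.5mM EDTA, 1mM TCEP, 0.01% Tween-20, 0.1 mg/ml BSA.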

Where [18] appears, read: measured here: cell count channel max response.
Where [19] appears, read: measured here: lipid channel max response.

Sequence of Cytochrome P450 1A2 (Homo sapiens) (P05177 whole entry, looked up): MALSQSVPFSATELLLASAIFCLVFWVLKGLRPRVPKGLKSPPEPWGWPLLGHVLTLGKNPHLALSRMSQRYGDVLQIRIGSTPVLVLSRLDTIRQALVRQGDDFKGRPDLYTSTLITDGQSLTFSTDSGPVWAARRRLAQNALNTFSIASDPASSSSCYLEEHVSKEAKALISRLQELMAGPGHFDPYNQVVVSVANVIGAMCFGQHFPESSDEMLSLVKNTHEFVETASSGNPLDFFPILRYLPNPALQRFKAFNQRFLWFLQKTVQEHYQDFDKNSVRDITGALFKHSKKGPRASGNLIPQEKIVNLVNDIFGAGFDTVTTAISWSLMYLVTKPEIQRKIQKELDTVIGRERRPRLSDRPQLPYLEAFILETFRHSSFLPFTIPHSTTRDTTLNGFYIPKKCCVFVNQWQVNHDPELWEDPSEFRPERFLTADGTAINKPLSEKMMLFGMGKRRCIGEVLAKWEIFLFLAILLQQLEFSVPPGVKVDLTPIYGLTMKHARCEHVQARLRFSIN
Sequence of Lysosomal acid glucosylceramidase (Homo sapiens) (P04062 whole entry, looked up): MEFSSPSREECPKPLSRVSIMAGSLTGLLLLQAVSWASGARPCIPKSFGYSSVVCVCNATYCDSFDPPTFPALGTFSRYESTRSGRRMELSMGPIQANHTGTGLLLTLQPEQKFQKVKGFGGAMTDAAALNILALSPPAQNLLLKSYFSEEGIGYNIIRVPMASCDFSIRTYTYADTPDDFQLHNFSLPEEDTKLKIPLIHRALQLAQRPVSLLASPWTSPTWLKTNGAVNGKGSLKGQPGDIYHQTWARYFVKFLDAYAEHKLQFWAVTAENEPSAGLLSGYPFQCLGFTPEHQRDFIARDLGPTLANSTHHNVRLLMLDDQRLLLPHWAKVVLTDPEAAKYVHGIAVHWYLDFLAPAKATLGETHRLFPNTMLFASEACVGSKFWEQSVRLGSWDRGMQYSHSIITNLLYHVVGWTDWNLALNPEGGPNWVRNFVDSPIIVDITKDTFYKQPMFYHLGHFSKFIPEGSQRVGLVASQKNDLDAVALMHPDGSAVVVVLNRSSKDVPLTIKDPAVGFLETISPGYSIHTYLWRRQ
Sequence of Cytochrome P450 3A4 (Homo sapiens) (P08684 whole entry, looked up): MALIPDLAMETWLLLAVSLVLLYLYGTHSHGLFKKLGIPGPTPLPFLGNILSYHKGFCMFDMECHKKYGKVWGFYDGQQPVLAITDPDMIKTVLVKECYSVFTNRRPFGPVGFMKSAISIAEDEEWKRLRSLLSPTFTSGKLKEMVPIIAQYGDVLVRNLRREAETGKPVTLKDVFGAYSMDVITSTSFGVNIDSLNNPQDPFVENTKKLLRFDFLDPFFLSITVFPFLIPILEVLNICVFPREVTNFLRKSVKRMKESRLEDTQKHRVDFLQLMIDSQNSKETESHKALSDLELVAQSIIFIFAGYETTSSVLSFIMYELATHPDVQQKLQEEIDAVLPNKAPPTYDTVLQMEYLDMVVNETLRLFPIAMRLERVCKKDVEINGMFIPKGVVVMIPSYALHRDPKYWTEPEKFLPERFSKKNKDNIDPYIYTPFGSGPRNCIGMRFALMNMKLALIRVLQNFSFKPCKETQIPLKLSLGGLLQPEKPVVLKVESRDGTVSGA
Sequence of Ubiquitin carboxyl-terminal hydrolase 1 (Homo sapiens) (O94782 whole entry, looked up): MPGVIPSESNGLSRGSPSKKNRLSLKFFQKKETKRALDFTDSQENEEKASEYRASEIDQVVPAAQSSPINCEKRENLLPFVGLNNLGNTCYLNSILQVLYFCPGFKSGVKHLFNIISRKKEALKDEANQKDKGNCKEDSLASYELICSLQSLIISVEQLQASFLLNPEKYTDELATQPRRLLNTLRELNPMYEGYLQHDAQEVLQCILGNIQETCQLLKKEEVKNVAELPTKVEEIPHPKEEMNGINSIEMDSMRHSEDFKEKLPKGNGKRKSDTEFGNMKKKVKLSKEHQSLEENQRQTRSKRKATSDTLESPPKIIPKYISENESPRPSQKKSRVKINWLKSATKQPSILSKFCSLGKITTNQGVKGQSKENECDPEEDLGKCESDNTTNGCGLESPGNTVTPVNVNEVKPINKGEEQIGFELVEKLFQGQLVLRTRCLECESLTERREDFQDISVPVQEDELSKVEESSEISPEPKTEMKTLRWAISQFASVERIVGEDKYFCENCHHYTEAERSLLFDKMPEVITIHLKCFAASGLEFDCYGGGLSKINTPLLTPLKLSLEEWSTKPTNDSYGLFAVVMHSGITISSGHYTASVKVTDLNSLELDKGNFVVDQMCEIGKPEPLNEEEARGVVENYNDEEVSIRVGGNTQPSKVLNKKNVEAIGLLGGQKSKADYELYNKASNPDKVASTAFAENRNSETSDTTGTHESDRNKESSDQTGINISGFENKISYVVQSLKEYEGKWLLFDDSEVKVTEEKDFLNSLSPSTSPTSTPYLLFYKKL
Sequence of Cytochrome P450 2C19 (Homo sapiens) (P33261 whole entry, looked up): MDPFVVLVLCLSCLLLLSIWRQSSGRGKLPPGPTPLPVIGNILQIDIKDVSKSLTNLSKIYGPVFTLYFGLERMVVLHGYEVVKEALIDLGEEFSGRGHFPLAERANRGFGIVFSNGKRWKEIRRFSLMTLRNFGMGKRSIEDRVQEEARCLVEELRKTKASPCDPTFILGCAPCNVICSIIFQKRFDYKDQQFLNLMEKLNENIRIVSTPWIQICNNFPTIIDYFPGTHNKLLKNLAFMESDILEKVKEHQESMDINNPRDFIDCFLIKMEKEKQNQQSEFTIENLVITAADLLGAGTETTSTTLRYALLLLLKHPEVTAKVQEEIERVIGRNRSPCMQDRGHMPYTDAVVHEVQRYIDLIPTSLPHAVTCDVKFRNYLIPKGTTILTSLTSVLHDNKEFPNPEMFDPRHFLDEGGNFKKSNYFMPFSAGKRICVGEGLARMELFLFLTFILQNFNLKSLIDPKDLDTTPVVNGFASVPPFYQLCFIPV

`COc1ccc2[nH]cc(CCNc3nc(-c4ccoc4)nc4ccccc34)c2c1`: the Potency in [1] is 8.61 µM (active); in [3] it was 0.398 µM (active); in experiment [5], > 46 µM (inactive); in experiment [6], > 46 µM (inactive); in experiment [8], 3.16 µM (active); in experiment [10] it was 1.58 µM (active). Further, the activity change, negative = inhibition was -4.09% (inactive) in [2] and 9.94% (inactive) in experiment [14]. For the same molecule, the activity, negative = inhibition in [4] is -9.95% (inactive). For the same molecule, the Potency result in experiment [7], in experiment [9] and in [11] was “inactive” each time. The activation in [12] is -13.1% (inactive). In addition, the molecule was classed as inactive in experiment [13]. For the same molecule, the max response in experiment [14] (setting [18]) was determined as 6.9%; in [14] (setting [19]), 18.2%.

In the case of `CN(C)Cc1ccccc1-c1ccc2ncnc(NC3CC3)c2c1`, the Potency in experiment [1] was > 11.4 µM (inactive); in experiment [5] it was > 46 µM (inactive); in experiment [6], > 46 µM (inactive). The activity change, negative = inhibition in [2] was 24% (inactive); in experiment [15], -9.4% (inactive); in experiment [14], 9.69% (inactive). The activity, negative = inhibition in experiment [4] is -14.6% (inactive). Also, the Potency result in [7], in experiment [16], in experiment [11] and in experiment [17] was “inactive” in each case. The outcome in experiment [13] was inactive. Besides, the max response was determined as 12.6% in experiment [14] (setting [18]) and 24.1% in experiment [14] (setting [19]).

For `O=C(Nc1cccc(F)c1)N1CCCC2(CCN(C(=O)c3cc(C(F)(F)F)cc(C(F)(F)F)c3)CC2)C1`, the Potency in experiment [1] was > 11.4 µM (inactive); in experiment [3], 12.6 µM (active). The activity change, negative = inhibition is -25.5% (inactive) in [2], 23.3% (inactive) in experiment [15] and 0.997% (inactive) in [14]. Further, the activity, negative = inhibition in [4] was -17.6% (inactive). Moreover, the Potency result in [7] and in experiment [9] was “inactive” throughout. Moreover, the max response in experiment [14] (setting [18]) came out at 12.9%; in [14] (setting [19]), 17.1%.

`FC(F)(F)c1cc(CN2CCC3(CCNCC3)CC2)cc(C(F)(F)F)c1`: the Potency in experiment [1] is > 11.4 µM (inactive); in experiment [6], > 46 µM (inactive). In addition, the activity change, negative = inhibition in experiment [2] was 3.22% (inactive); in experiment [15] it was 9.54% (inactive); in experiment [14], -1.92% (inactive). The Potency entry in experiment [3], in [7], in experiment [16] and in experiment [9] was “inactive” in each case. The activity, negative = inhibition in experiment [4] is 1.83% (inactive). In addition, the figures for the max response in [14] (setting [18]) and in [14] (setting [19]) were -8.05% and -9.72%, respectively.

On to `COc1ccccc1CN1CC[C@@]2(CCCN(C(=O)c3cc(C(F)(F)F)cc(C(F)(F)F)c3)C2)C1`, for which the Potency in [1] was > 11.4 µM (inactive); in experiment [3], 15.8 µM (active); in [6], > 46 µM (inactive). In addition, the activity change, negative = inhibition in experiment [2] was -0.111% (inactive); in [14], 2.5% (inactive). For the same molecule, the activity, negative = inhibition in [4] was 4.98% (inactive). In addition, the Potency result in experiment [7] and in [16] was “inactive” throughout. Moreover, the max response in experiment [14] (setting [18]) was 2.09%; in experiment [14] (setting [19]), 7.48%.

Regarding `N#CCCn1c(=O)c(-c2ccc(Cl)cc2)nc2cnc(Oc3cccc(Cl)c3)nc21`, the Potency was > 11.4 µM (inactive) in [1], > 9.22 µM (inactive) in experiment [5] and > 46 µM (inactive) in experiment [6]. Also, the activity change, negative = inhibition was 23.4% (inactive) in experiment [2], 14.7% (inactive) in experiment [15] and 4.13% (inactive) in [14]. In addition, the Potency entry in [3], in [7] and in experiment [16] was “inactive” throughout. Besides, the results for the max response in experiment [14] (setting [18]) and in [14] (setting [19]) were 4.81% and 10.2%, respectively.
